Assay outcomes deposited in PubChem by National Center for Advancing Translational Sciences (NCATS).
This is a sample that favours compounds with a hit; in the whole collection about 3.7% have one here.
Tau fluor cs – Counterscreen qHTS for Inhibitors of Tau Fibril Formation, Fluorescence Polarization | tau K18 P301L Alexa594 fluorescence, heparin fibrillization | Potency, µM (highest dose often 57.7 µM), for the others: top-dose activity change, negative = decrease | actives 0.93% (n = 280,000) | AID 1463, 2008; also: % is scaled to controls: 0 for no effect and ±100 for the full control effect; nearly all actives have a fitted effect of over 55% in size
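Human tau K18 P301L (15 uM unlabeled, 0.24 uM Alexa 594-labeled) in 100 mM sodium acetate pH 7 with 20 uM heparin, 6 hr at 37 C. ThT 30 uM added, 1 hr ambient; Alexa 594 FP and total fluorescence read at 555/632 nm.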
HTT cytoprotect – qHTS Multiplex Assay to Identify Dual Action Probes in a Cell Model of Huntington: Cytoprotection (ATP) | PC12 HTT-Q103 induced, cytoprotection, ATP luminescence, 40 h | Potency, µM (series often up to 56.4 µM), without a hit: cytoprotection (ATP increase), most hits filed as activators | actives 0.14% (n = 230,000); also: % of control where 0% means no effect; nearly all actives have a fitted effect of over 45% in size
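Readout: ATPlite luminescence (ATP level). Model: stable PC12, inducible Htt exon1 Q103-GFP. Inducer: tebufenozide, 100 nM final. Compounds: dose series. No G418 in medium.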
Tau FP inhib – qHTS for Inhibitors of Tau Fibril Formation, Fluorescence Polarization; Microtubule-associated protein tau (Homo sapiens), P10636; K18 P301L tau heparin fibrillization, Alexa594 FP, 6 h; Potency, µM (titrated, usually from 57.7 µM), for inactives: at the highest dose activity, negative = inhibition, usual class: inhibitors; actives 0.39% (n = 280,000); AID 1468, 2008; also: % is scaled to controls: 0 for no effect and ±100 for the full control effect; nearly all actives have a fitted effect of over 55% in size
Target sequence (P10636 561-689 P618L limits assumed): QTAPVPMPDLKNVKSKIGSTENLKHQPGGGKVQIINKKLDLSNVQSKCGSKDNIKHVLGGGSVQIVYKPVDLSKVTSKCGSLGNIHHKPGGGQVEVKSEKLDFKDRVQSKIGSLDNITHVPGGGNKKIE
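FP of Alexa 594-tau after heparin (20 uM) induction. Substrate: human K18 P301L, 15 uM unlabeled, 0.24 uM labeled. Buffer 100 mM sodium acetate pH 7. 6 hr, 37 C.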
Tau fibril ThT – qHTS for Inhibitors of Tau Fibril Formation, Thioflavin T Binding | Microtubule-associated protein tau (Homo sapiens), P10636 | recombinant tau K18 P301L (four-repeat tau fragment), heparin-induced fibrillization, ThT fluorescence | Potency, µM (series often up to 57.4 µM), for inactives: top-dose activity, negative = inhibition, usual class: inhibitors | actives 2.1% (n = 270,000) | AID 1460, 2008; also: % is scaled to controls: 0 for no effect and ±100 for the full control effect; nearly all actives have a fitted effect of over 55% in size
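Heparin-induced fibrillization of the P301L-mutant K18 repeat-domain fragment of human tau was followed by ThT binding in quantitative high-throughput format.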
HttQ103 aggreg – qHTS Multiplex Assay to Identify Dual Action Probes in a Cell Model of Huntington: Aggregate Formation (GFP); actives 1.1% (n = 220,000); AID 1688, 2009; Potency, µM (highest dose often 46.1 µM), for the others: at the highest dose activity change, negative = inhibition, hits mostly inhibitors; PC12 HttQ103-GFP aggregates, Acumen cytometry, 40 h; also: % is scaled to controls: 0 for no effect and ±100 for the full control effect; nearly all actives have a fitted effect of over 60% in size
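Quantitative HTS on tebufenozide-induced (100 nM) PC12 cells stably expressing polyQ103 Huntingtin exon 1–GFP. Reduction of bright GFP aggregates, detected by laser scanning cytometry after lysis, identified actives across the titration.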
* = called active by the depositor; u = inconclusive; x = not tested or not shown; [ ] = remark or other dose. Calls follow the shape of the dose curve; as a rule, active = well fitted curve in the direction sought with a large enough effect; inconclusive = small, poorly fitted or top-dose-only effect, or another doubt; inactive = no such curve, though single readings can be large; an effect the other way counts as inactive or inconclusive. Potency is read from the fitted curve at half-maximal effect.

SMILES	Tau fluor cs	HTT cytoprotect	Tau FP inhib	Tau fibril ThT	HttQ103 aggreg
CCC(CC)C(=O)Nc1nnc(S(=O)(=O)N2c3ccccc3CC2C)s1 (stereo not given)	-22.0%	x	-3.4%	14.1µM*	x
O=C1Nc2ccccc2C12OCC(COc1ccc(Cl)cc1)O2 (stereo not given)	u	-22.7%[0.074 µM]	-13.8%	-5.3%	-12.0%
CCOC(=O)c1cc(C)n(CC2CCC(C(=O)Nc3ccc(C(C)=O)cc3)CC2)c1C (stereo not given)	-22.9%	x	-0.9%	13.5%	x
Cc1cccn2c(=O)c3cc(C(=O)NCc4ccco4)c(=N)n(CCOCCO)c3nc12	-28.6%	-86.2%	12.2%	-15.0%	2.82µM*
CCCCS(=O)(=O)c1oc(-c2ccc(F)cc2)nc1S(=O)(=O)c1ccccc1	-12.6%	x	-31.4%	-7.1%	x
O=C(C1CCCN(S(=O)(=O)c2cccc3nonc23)C1)N1CCN(c2ccccc2Cl)CC1 (stereo not given)	u	x	u	-5.1%	-24.5%
CNC(=O)c1cc2cc(OC)ccc2oc1=O	-5.9%	-1.0%	0.0%	-13.0%	13.7%[1.84 µM]
CCC(=O)C1=C(c2ccc(OC)c(OC)c2)N(C(=O)CC)n2c(nnc2-c2ccc(C)cc2)S1	-24.1%	x	-10.1%	-17.8%	x
CSc1ccc(/C=C/c2nc3ccccc3n2S(=O)(=O)c2ccc(Br)cc2)cc1	31.6µM*[quencher]	x	u	2.5%	x
O=C(c1cc(COc2c(F)cccc2F)on1)N1CCC(c2ccncc2)CC1	-7.5%	-34.9%	-7.0%	-4.7%	20µM*
COc1cc(OC)c(OC)cc1/C=N/N(C)c1ccccc1	15.8µM*[quencher]	-19.4%	u	u	5.5%[9.22 µM]
Cc1ccccc1-c1nsc(SCC(=O)c2ccc(Cl)cc2)n1	-14.9%	14.5%[10 µM]	-5.3%	-18.1%	10.8%
Cc1cc(C)n(-c2nc(C)nc(N)n2)n1	3.0%	7.1%	-2.5%	-0.5%	0.794µM*
CN(C)c1ccc(C(=C2C=CC(=[N+](C)C)C=C2)c2ccc(N(C)C)cc2)cc1	7.08µM*[quencher]	-98.0%	15.8µM*	5.01µM*	u
Cc1ccc(C(=O)C(c2ccccc2)N2Cc3ccccc3C2=N)cc1 (stereo not given)	-22.0%	20.0%[10 µM]	-7.6%	u	15.8µM*
C#CCCCO/N=C1/C[C@@H](O)[C@@H](O)[C@@H]2[C@@H]3C(=O)N(C4CCCCC4)C(=O)[C@H]3CC[C@H]12	-11.4%[11.6 µM]	-2.2%[10 µM]	u	2.1%[11.5 µM]	x
N#Cc1c(Cl)nsc1NN	2.51µM*[quencher]	-18.1%	u	7.94µM*	u
O=c1nc2s/c(=C\c3ccc(-c4ccccc4[N+](=O)[O-])o3)c(=O)n2nc1-c1ccccc1	u	x	u	7.08µM*	u
COc1ccc(-c2csc(-c3ccc(C(=O)O)cc3)n2)cc1	-7.2%	-71.6%	-7.6%	-4.7%	-8.9%
O=c1cc(-c2ccc([N+](=O)[O-])cc2)nc2cc(-c3ccc(Cl)cc3)[nH]n12	u	-21.4%[10 µM]	-0.7%	2.24µM*	-4.4%
C=CCc1cccc(C2C(C)CCC3C(=O)N4C(Cc5c([nH]c6ccccc56)C4c4cc(OC)c(OC)c(OC)c4)C(=O)N32)c1 (stereo not given)	u	9.7%[10 µM]	-0.3%[11.6 µM]	-14.2%[11.5 µM]	x
O=C(NCCn1cc(SCc2ccc(C(F)(F)F)cc2)c2ccccc21)c1cccs1	5.62µM*[quencher]	x	-13.7%	u	x
ClCc1csc(N/N=C/c2cccs2)n1	u	4.1%[10 µM]	u	17.8µM*	9.0%[9.22 µM]
Cc1cc2c(C)nc(N/N=C/c3ccc([N+](=O)[O-])cc3)nc2o1	-10.9%	14.6%[10 µM]	4.4%	3.16µM*	8.6%
C/C(=N\[N+](C)(C)C)c1ccc(C)c(C)c1	x	20.8%[10 µM]	x	x	x
Cc1cc(Nc2cccc(Cl)c2)nc2ccc(NC(=O)Cc3ccc(Cl)cc3)cc12	3.55µM*[quencher]	x	u	u	x
COc1cc(-c2cc(OC)c3c(C)oc(C)c3c(=O)c2)ccc1OC(=O)c1ccccc1Cl	-10.9%	x	-0.1%	u	x
O=C(O)C[C@H](Cc1ccccc1Cl)C(=O)O	x	-14.0%[10 µM]	x	x	x
N[C@@H](Cc1cc(CP(=O)(O)O)cc(-c2ccccc2Cl)c1)C(=O)O	-3.2%	31.6µM*	0.8%	-4.4%	x
COc1ccc(Cn2c(O)c(C=Nc3ccccc3C(=O)O)c3ccccc3c2=O)cc1	-23.4%	32.5%[10 µM]	4.1%	u	-12.3%[9.22 µM]
